Measurements as given in PubChem BioAssay.
Active and inactive are the calls of the source.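 The calls were made as follows: active = compounds killing one labelled cell type while sparing the other, by normalised counts and ratio limits, not self-fluorescent; inactive = the rest.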

Assay: EMT-state selective cytotoxicity in co-culture – imaging, PC-3E GFP, TEM4-18 mCherry, primary screen (AID 1345086);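 also: cells exposed to compound for 72 h before imaging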;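 as to red/green cell ratio (normalised): normalised mesenchymal count divided by normalised epithelial count so high means epithelial killing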
Details: PC-3E GFP / TEM4-18 mCherry co-culture, imaging cell counts, at 1 µM; for red/green cell ratio (normalised): actives lie on both sides, counts scaled to control wells, 1 = unselective
[1] = measured here: epithelial PC-3E GFP cell survival
[2] = measured here: mesenchymal TEM4-18 mCherry cell survival

With `COc1cc(O)c2c(=O)c(OC)c(-c3ccc(OC)c(OC)c3)oc2c1` the red/green cell ratio (normalised) was 1.03 (inactive), the normalised cell number [1] was 0.82 and the normalised cell number [2] was 0.85.
In the case of `CO[C@@]1(NC(=O)C2SC(=C(C(N)=O)C(=O)O)S2)C(=O)N2C(C(=O)O)=C(CSc3nnnn3C)CSC21` (stereo partly drawn), the red/green cell ratio (normalised) is reported as 0.96 (inactive), the normalised cell number [1] is reported as 1.21 and the normalised cell number [2] is reported as 1.17.
In the case of `C#C[C@H](O)COc1ccc(C(=O)O)cc1`, the red/green cell ratio (normalised) is reported as 1.18 (inactive), the normalised cell number [1] is reported as 0.57 and the normalised cell number [2] is reported as 0.68.
In the case of `CC1O[C@@H](Oc2c(-c3ccc(O)c(O)c3)oc3cc(O)cc(O)c3c2=O)[C@H](O)[C@H](O)[C@H]1O` (stereo partly drawn), the red/green cell ratio (normalised) is reported as 1.01 (inactive), the normalised cell number [1] is reported as 1.01 and the normalised cell number [2] is reported as 1.02.
For `CC1(C)C(=O)C=C[C@@]2(C)C1C=C[C@]1(C)C2CC[C@@]2(C)[C@H](c3ccoc3)OC(=O)[C@H]3O[C@]321` (stereo partly drawn), the red/green cell ratio (normalised) was 1.3 (inactive), the normalised cell number [1] was 0.56 and the normalised cell number [2] was 0.73.
For `C=C(C)C#CC1=C[C@@H](O)[C@@H]2O[C@]2([C@H](O)C=C(C)C)[C@@H]1O`, the red/green cell ratio (normalised) was 0.95 (inactive), the normalised cell number [1] was 0.96 and the normalised cell number [2] was 0.91.
With `Nc1ccc2ccccc2c1S(=O)(=O)O` the red/green cell ratio (normalised) was 0.94 (inactive), the normalised cell number [1] was 1.03 and the normalised cell number [2] was 0.97.
For `COC(=O)CCC(C)C1CCC2C3CC[C@@H]4C[C@H](O)CC[C@]4(C)C3C[C@H](O)[C@]12C` (stereo partly drawn), the red/green cell ratio (normalised) was 0.9 (inactive), the normalised cell number [1] was 1.05 and the normalised cell number [2] was 0.94.
In the case of `O=C1CC[C@]23/C=C/C(=O)NCCCCNCCCNC(=O)/C=C/c4ccc(c2c4)O[C@@H]3C1`, the red/green cell ratio (normalised) is reported as 0.81 (inactive), the normalised cell number [1] is reported as 1.1 and the normalised cell number [2] is reported as 0.89.
For `C=C(C)n1cc(C(=O)O)c(=O)c2cc(F)c(N3CC[C@@H](CN)C3)c(OC)c21`, the red/green cell ratio (normalised) was 1.13 (inactive), the normalised cell number [1] was 1.07 and the normalised cell number [2] was 1.21.
For `COC(=O)C1O[C@H](OCc2ccccc2)[C@@H](OC(C)=O)[C@@H](OC(C)=O)C1OC(C)=O` (stereo partly drawn), the red/green cell ratio (normalised) was 0.86 (inactive), the normalised cell number [1] was 1.31 and the normalised cell number [2] was 1.13.
For `COC(=O)CCC(C)[C@H]1CCC2C3C(C[C@H](O)[C@@]21C)[C@@]1(C)CC[C@@H](O)C[C@H]1C[C@H]3O` (stereo partly drawn), the red/green cell ratio (normalised) was 1.15 (inactive), the normalised cell number [1] was 0.89 and the normalised cell number [2] was 1.02.
With `C[C@H]1C[C@H](O)[C@H]2[C@@H](C=C[C@@](C)(O)[C@]2(C)C(=O)CCO)C1` the red/green cell ratio (normalised) was 0.95 (inactive), the normalised cell number [1] was 0.32 and the normalised cell number [2] was 0.3.
For `COC(=O)c1ccc(C(CC(C)C)NC(C)=O)o1` (stereo not drawn), the red/green cell ratio (normalised) was 1 (inactive), the normalised cell number [1] was 1.11 and the normalised cell number [2] was 1.12.
With `CC(=O)OC1(C)CC[C@@]23CC1C(C)(C)[C@@H]2CC[C@H]3C` (stereo partly drawn) the red/green cell ratio (normalised) was 0.99 (inactive), the normalised cell number [1] was 1.16 and the normalised cell number [2] was 1.15.
In the case of `C=C1[C@@H](C)C2[C@H](Cc3c[nH]c4ccccc34)NC(=O)[C@]23C(=O)/C=C/C(=O)[C@H](OC(C)=O)/C(C)=C/[C@@H](C)C/C=C/[C@H]3[C@@H]1O` (stereo partly drawn), the red/green cell ratio (normalised) is reported as 1.13 (inactive), the normalised cell number [1] is reported as 0.94 and the normalised cell number [2] is reported as 1.06.
In the case of `O=C(NCC1O[C@@H](OC2C(NC(=O)c3ccccc3)C[C@@H](NC(=O)c3ccccc3)[C@H](OC3OC(COS(=O)(=O)O)[C@@H](OS(=O)(=O)O)[C@H](NC(=O)c4ccccc4)[C@H]3OS(=O)(=O)O)[C@H]2OS(=O)(=O)O)[C@H](OS(=O)(=O)O)[C@@H](OS(=O)(=O)O)C1OS(=O)(=O)O)c1ccccc1` (stereo partly drawn), the red/green cell ratio (normalised) is reported as 1.21 (inactive), the normalised cell number [1] is reported as 0.96 and the normalised cell number [2] is reported as 1.16.
For `Cc1cc(O)c(C(=O)c2c(O)cccc2O)c(C(=O)O)c1`, the red/green cell ratio (normalised) was 0.99 (inactive), the normalised cell number [1] was 1.15 and the normalised cell number [2] was 1.14.
With `CCCc1oc(=O)cc(OC)c1CO` the red/green cell ratio (normalised) was 0.86 (inactive), the normalised cell number [1] was 1.2 and the normalised cell number [2] was 1.03.
For `O=c1c(O)c(-c2ccccc2)oc2ccc3occc3c12`, the red/green cell ratio (normalised) was 0.81 (inactive), the normalised cell number [1] was 1.22 and the normalised cell number [2] was 0.99.
For `COC(=O)C1O[C@H](OCc2ccc(OC)cc2)[C@@H](OC(=O)c2ccccc2)[C@@H](OC(=O)c2ccccc2)C1O` (stereo partly drawn), the red/green cell ratio (normalised) was 0.84 (inactive), the normalised cell number [1] was 1.32 and the normalised cell number [2] was 1.11.
With `C[C@@H]1Cc2cccc(O)c2C(=O)O1` the red/green cell ratio (normalised) was 1.03 (inactive), the normalised cell number [1] was 0.83 and the normalised cell number [2] was 0.85.
With `Clc1ccc(Br)cc1/C=C/C1CCCNC1` (stereo not drawn) the red/green cell ratio (normalised) was 0.95 (inactive), the normalised cell number [1] was 1.16 and the normalised cell number [2] was 1.1.
With `CC1(C)CC2C1CCC1(CBr)CCC3C(CC(=O)O)C(=O)OC32C1` (stereo not drawn) the red/green cell ratio (normalised) was 0.9 (inactive), the normalised cell number [1] was 1.14 and the normalised cell number [2] was 1.02.
In the case of `Nc1nc(=S)c2ncn(C3O[C@H](CO)[C@@H](O)[C@H]3O)c2[nH]1` (stereo partly drawn), the red/green cell ratio (normalised) is reported as 0.83 (inactive), the normalised cell number [1] is reported as 1.02 and the normalised cell number [2] is reported as 0.85.
In the case of `COC(=O)C[C@@H]1C2(C)C(=O)[C@@H](CC3=C4CC(=O)O[C@@H](c5ccoc5)[C@]4(C)CCC32)[C@H](OC(C)=O)C1(C)C` (stereo partly drawn), the red/green cell ratio (normalised) is reported as 1.06 (inactive), the normalised cell number [1] is reported as 0.96 and the normalised cell number [2] is reported as 1.02.
In the case of `CC(=O)OCC1O[C@H](Sc2ccc(C)cc2)[C@@H]2[C@@H](OC(=O)N2Cc2ccccc2)C1OC(C)=O` (stereo partly drawn), the red/green cell ratio (normalised) is reported as 0.83 (inactive), the normalised cell number [1] is reported as 1.3 and the normalised cell number [2] is reported as 1.08.
With `CC1(C)S[C@@H]2[C@H](NC(=O)C(N)c3ccc(O)cc3)C(=O)N2[C@H]1C(=O)O` (stereo partly drawn) the red/green cell ratio (normalised) was 0.84 (inactive), the normalised cell number [1] was 1.22 and the normalised cell number [2] was 1.02.
In the case of `CC(C)c1c(O)ccc2c1CCC1C(C)(C)CCC[C@]21C` (stereo partly drawn), the red/green cell ratio (normalised) is reported as 0.99 (inactive), the normalised cell number [1] is reported as 1.08 and the normalised cell number [2] is reported as 1.07.
For `COC(=O)C[C@H]1C2(C)CC34OC5(C)O[C@]6(C7/C(=C(/OC)C(C)C)C(=O)O[C@@H](c8ccoc8)[C@]7(C)C(OC(=O)C(C)C)[C@@H](OC)[C@]6(O5)C13C)[C@H](OC)[C@@]4(OC)C2OC(C)=O` (stereo partly drawn), the red/green cell ratio (normalised) was 0.95 (inactive), the normalised cell number [1] was 1.04 and the normalised cell number [2] was 1.
For `CCN1CC(CCN2CCOCC2)C(C(c2ccccc2)c2ccccc2)C1=O` (stereo not drawn), the red/green cell ratio (normalised) was 0.72 (inactive), the normalised cell number [1] was 1.12 and the normalised cell number [2] was 0.81.
With `C/C(=C\CO)CC[C@H](C)CCC[C@H](C)CCCC(C)C` the red/green cell ratio (normalised) was 1.12 (inactive), the normalised cell number [1] was 0.97 and the normalised cell number [2] was 1.09.
For `CCC(CCC(C)[C@H]1CCC2C3CC=C4C[C@@H](OC(C)=O)CC[C@]4(C)C3CC[C@@]21C)C(C)C` (stereo partly drawn), the red/green cell ratio (normalised) was 0.94 (inactive), the normalised cell number [1] was 1.1 and the normalised cell number [2] was 1.03.
For `C[C@H](O)[C@@H]1N[C@H]2N(C1=O)c1ccccc1C21CC2C(=O)NC1c1nc3ccccc3c(=O)n12` (stereo partly drawn), the red/green cell ratio (normalised) was 1.08 (inactive), the normalised cell number [1] was 0.88 and the normalised cell number [2] was 0.95.
In the case of `CC1COc2c(N)c(F)cc3c(=O)c(C(=O)O)cn1c23` (stereo not drawn), the red/green cell ratio (normalised) is reported as 0.95 (inactive), the normalised cell number [1] is reported as 1.07 and the normalised cell number [2] is reported as 1.01.
In the case of `C=CC(C)(C)c1cccc2[nH]c3c(c12)C[C@@H]1CC[C@@]2(O)C4=CC(=O)[C@@H]5O[C@@]4(CC[C@]2(C)[C@@]31C)CC5(C)C`, the red/green cell ratio (normalised) is reported as 1 (inactive), the normalised cell number [1] is reported as 1.11 and the normalised cell number [2] is reported as 1.11.
